Bioassay records: PubChem BioAssay, Sanford-Burnham Center for Chemical Genomics
Sampled rows, rich in hits. Any-hit rate of the full collection: about 3%.
SENP6 block – SENP6 protease inhibition | Q9GZR1 | inhibition, % at 10 µM | Recombinant SENP6 catalytic domain, aminoluciferin luminescence | 1.8% of 330,000 active;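 active = inhibition above about 50% at the single tested dose, limit read from the data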;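 also: plate controls were DMSO wells with enzyme for no effect and DMSO wells lacking enzyme for full effect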
Target sequence (Q9GZR1 628-1112 limits assumed): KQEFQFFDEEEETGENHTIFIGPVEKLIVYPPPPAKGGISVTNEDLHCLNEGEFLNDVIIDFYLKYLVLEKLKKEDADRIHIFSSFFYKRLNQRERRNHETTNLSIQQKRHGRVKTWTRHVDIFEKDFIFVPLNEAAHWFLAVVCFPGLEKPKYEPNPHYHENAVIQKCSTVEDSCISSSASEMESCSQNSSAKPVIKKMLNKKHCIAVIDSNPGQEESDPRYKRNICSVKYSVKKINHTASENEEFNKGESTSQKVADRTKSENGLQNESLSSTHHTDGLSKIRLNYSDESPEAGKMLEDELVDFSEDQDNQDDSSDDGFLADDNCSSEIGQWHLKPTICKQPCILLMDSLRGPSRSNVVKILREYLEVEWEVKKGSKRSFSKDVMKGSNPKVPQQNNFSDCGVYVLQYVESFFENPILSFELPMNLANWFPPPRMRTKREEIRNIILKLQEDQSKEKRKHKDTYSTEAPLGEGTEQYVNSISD
SENP8 block-1 – SENP8 (human) protease inhibition | Q96LD8 | recombinant SENP8, Nedd8 substrate fluorescence | inhibition, % at 20 µM | 0.64% of 360,000 active; in the data active = inhibition mostly above about 40%, no sharp cut-off; inactive = mostly below about 27%
C8 TRAIL sens – caspase-8 TRAIL sensitization | NB7+C8 cells + TRAIL, ATPlite viability luminescence | inhibition (viability loss, TRAIL sensitization), % at 10 µM | 1% of 360,000 active | AID 624354;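 active = compounds causing at least 50% loss of cell viability in the single-dose screen, relative to plate controls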
SENP7 block – inhibitors of human SENP7 protease | Q9BQF6 | recombinant SENP7, Z-RLRGG-aminoluciferin luminescence, 40 min | inhibition, % at 5 µM | 1.5% of 330,000 active;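 active = inhibition above about 50% at the single test dose, limit read from the data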;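 also: plate controls were DMSO with enzyme for no effect and no enzyme buffer wells for full effect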
PPC-1+TRAIL kill – compounds killing PPC-1 cancer cells with TRAIL present (potentiator screen, no TRAIL-free arm) | cell killing (% activity), % at 4 µM or 5 µM | PPC-1 cells + TRAIL, ATPLite viability luminescence | 0.41% of 220,000 active;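 active = cell killing above 50% in the first pass at 4 µM, then a duplicate retest at 5 µM averaging 50% or more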;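 also: plate controls were cells with TRAIL plus DMSO for no effect and medium-only wells lacking cells for full effect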
SENP8 block-2 – inhibitors of human SENP8 protease; purified SENP8, Z-RLRGG-aminoluciferin cleavage, luminescence; inhibition, % at 10 µM; 1.2% of 330,000 active; in the data active = inhibition above about 50%
Active calls of the source: *; / = not tested or not shown.

SMILES	SENP6 block	SENP8 block-1	C8 TRAIL sens	SENP7 block	PPC-1+TRAIL kill	SENP8 block-2
COc1ccc(/C=N/Nc2nc3ccccc3[nH]2)cc1OC	0.8	-254.4	6.5	3.4	-16.3	-5.7
O=C1c2cccc(Sc3ccccc3)c2C(=O)c2c(Sc3ccccc3)cccc21	9.7	52.2*	1.7	-1.0	11.6	12.2
Cc1ccc(C)c(NC(=O)CCOc2ccccc2)c1	/	8.4	-5.1	/	/	/
CCOc1ccc(/C=N/Nc2cc(N3CCOCC3)nc(C)n2)c(O)c1	19.7	-8.4	2.8	-4.9	/	5.0
CCOC(=O)C1=C(O)/C(=C/c2ccc(-c3ccccc3C(=O)O)o2)SC1=Nc1ccc(C)cc1	/	-129.2	9.4	/	/	/
C#CCOc1ccc(/C=C2/C(=O)N(c3cccc(C(=O)O)c3)N=C2C)cc1OC	21.8	25.7	5.8	45.2	/	-6.8
O=S(=O)(Nc1nc2ccccc2nc1N1CCc2ccccc2C1)c1ccc(Cl)cc1	36.9	-234.7	47.9	58.3*	-35.0	-0.4
FC(F)(F)Oc1ccc(Nc2nc3ccccc3o2)cc1	41.4	12.6	1.2	23.1	-17.3	4.1
CN(C)S(=O)(=O)c1ccc(C(=O)Nc2nnc(SCC(=O)NCC3CCCO3)s2)cc1 (stereo not given)	10.3	-7.3	55.3*	-12.6	/	-6.6
CN(C(=O)CSc1cn(CC(=O)N2CCOCC2)c2ccccc12)c1ccccc1	0.2	8.3	-0.6	3.0	/	-1.3
Cc1cc(/C=C2\C(=O)NN(c3ccccc3)C2=O)c(C)n1-c1ccccc1O	7.9	53.2*	2.9	33.7	28.2	19.4
CCOC(=O)C1=CNS(=O)(=O)NC1c1cccc(O)c1 (stereo not given)	/	-15.0	-6.1	-4.1	/	/
O=C(CN1C(=O)S/C(=C/C=C/c2ccccc2)C1=O)Nc1ccc(C(=O)O)cc1	28.7	-130.2	4.4	5.3	18.1	5.9
O=[N+]([O-])c1ccccc1N=Nc1ccc(O)cc1O	/	64.8*	-0.1	/	/	/
COc1ccc(/C=C/c2cc(-c3ccc(C)cc3)o[n+]2C)cc1	-13.8	-167.4	74.0*	2.1	42.0	1.6
CCN1CCN(c2ccc(S(=O)(=O)N3CCCCC3)cc2NC(=O)c2ccc([N+](=O)[O-])s2)CC1	-1.3	2.7	53.1*	10.9	/	9.6
NC(=O)c1nn(-c2ccc(Cl)cc2Cl)c(=O)cc1O	23.4	13.7	1.1	5.3	5.8	1.5
OCC[C@@H]1C[C@H](O)[C@@H](O)[C@@]2(OCCCc3cc(Cl)ccc32)O1	/	19.4	-1.8	/	/	/
CC1=NN(c2ccccc2)C(=O)/C1=C\c1c(C)[nH]n(-c2ccccc2)c1=O	2.0	42.1*	16.6	6.8	12.5	3.1
CCOc1cc(/C=N\NC(=O)c2ccc(NC(=O)C(C)(C)C)cc2)ccc1OC(=O)c1cccc(C)c1	-22.4	-4.7	58.9*	2.9	12.8	0.5
O=S1(=O)CC(N2CCN(CC3CC3)CC2)CN1C1CCCCC1 (stereo not given)	/	18.8	-18.4	/	/	/
CC(=O)C1=C(O)C(=O)N(Cc2ccccc2)C1c1ccc([N+](=O)[O-])cc1 (stereo not given)	-30.6	18.5	-16.2	2.6	/	2.9
Cc1nc2ccccc2c(=O)n1/N=C/c1ccc(O)c(O)c1O	18.8	69.4*	3.3	8.8	/	4.9
Cc1cc(NC(=O)c2cccs2)ncc1NC(=O)c1cccc(F)c1	-6.4	-47.5	-1.7	32.6	8.4	13.3
CCCCCCCCCCCCCCCC[n+]1ccc(C(N)=O)cc1	-16.6	14.0	71.2*	8.0	49.6	2.9
SMILES	SENP6 block	SENP8 block-1	C8 TRAIL sens	SENP7 block	PPC-1+TRAIL kill	SENP8 block-2
O=C1c2cccc(NCCNCCO)c2C(=O)c2cccc(NCCNCCO)c21	/	44.0*	64.1*	/	/	/
O=C(CN1C(=O)c2ccccc2S1(=O)=O)c1ccccc1F	20.9	15.4	46.3*	-8.9	/	4.6
COC(=O)c1sccc1NC(=O)Nc1ccccc1F	69.6*	7.4	-2.3	97.5*	17.0	88.4*
C[C@H](C(=O)NCc1ccccc1)C(=O)c1ccccc1	-9.8	1.0	-18.8	7.6	/	-5.7
CC(C)(C)OC(=O)NCCCC[C@H](NC(=O)c1nc[nH]c1C(=O)N1CCc2ccccc2C1)C(=O)OC(C)(C)C	-3.6	11.5	16.0	1.0	27.3	1.4
C=C(C)CSc1nnc2n(C)c(=O)c3c4c(sc3n12)CCC4	7.3	11.9	55.0*	3.7	-0.4	1.4
CCCS(=O)(=O)NC(=O)C1(C)CCCN(C(=O)c2cc3ccccc3s2)C1 (stereo not given)	/	27.7	11.6	/	/	/
Fc1ccc(-c2nc(-c3cccs3)no2)cc1	94.8*	14.7	1.5	94.2*	-2.6	86.4*
